SMILES strings stand for the structures.

Consider 37 molecules from ChEMBL document CHEMBL1157539, “Thousands of chemical starting points for antimalarial lead identification” (Nature, 2010).

For the experiment, the system named is Plasmodium falciparum. Kind of experiment: GSK_TCMDC: Inhibition of Plasmodium falciparum 3D7 in whole red blood cells, using parasite LDH activity as an index of growth. Test compounds present at 2uM. The format is functional.
The Inhibition is the percentage by which the read-out fell short of the control. Lower therefore signals a response near the control. Molecule `Cc1ccc(-c2noc(COc3ccccc3C(=O)NC3CCCC3)n2)cc1` yielded an Inhibition of 89%. The same measure for `CN1CCCC1CCNCc1cccc(-c2cnc(N3CCCC(C)(C)C3)nc2)c1` (configuration not stated): 98%; for `Cc1cccc2nc(-c3ccc(-c4ccc(CNCCN5CCNCC5)cc4)s3)[nH]c12.O=C(O)C(F)(F)F`: 88%; for `Oc1ccc(Cl)c2c1C(c1ccccc1)=NCC2`: 95%. The same measure for `O=C(CC1NC(=O)c2ccccc21)Nc1ccc(-c2cccc(-c3nc4cc(C(F)(F)F)ccc4[nH]3)c2)cc1` (configuration not stated): 95%; for `Cc1ccc(C2(C)CN(CCCOc3cccc(-c4ccc(C(=O)NC(C)C)cc4)c3)CCO2)cc1` (configuration not stated): 93%. Then `COc1ccc(OC)c(-c2ccc(O)c(CNCC(C)c3ccccc3)c2)c1` (configuration not stated), with 98%. Regarding `O=C(O)C(F)(F)F.c1cc(CNCCc2ccncc2)cc(-c2ccc(-c3nc4ccccc4[nH]3)s2)c1`, the Inhibition is on record as 100%. In the case of `COc1cc([N+](=O)[O-])ccc1NC(=O)c1cc(Cl)ccc1O`, the Inhibition is on record as 87%. In turn, `O=C(/C=C/c1ccc(Cl)c(Cl)c1)NCCCCCCN1CCN(C(=O)Nc2ccc(F)c(Cl)c2)CC1` returned an Inhibition of 86%. The molecule `Oc1ccc(Cl)cc1-c1cc(C(F)(F)F)nc(-c2ccccc2)n1` yielded an Inhibition of 99%.

Take `CC(=O)OCCN1C(=O)c2ccc3c4c(ccc(c24)C1=O)C(=O)N(CCOC(C)=O)C3=O`: the Inhibition is 94%. The same measure for `CCOc1ccc(NC(C)=O)c(O)c1`: 96%; for `COc1ccc(NC(=O)[C@H](Cc2ccccc2)Nc2cc(C)nc(Nc3ccccc3)n2)cc1.O=C(O)C(F)(F)F`: 100%. The same measure for `Cc1cc(CNCCCCCCCNCc2ccc(-c3ccccc3)cc2)ccc1O`: 97%; for `COc1cc2ccccc2cc1CNCCCCCCNCc1cc2ccccc2cc1OC.CS(=O)(=O)O`: 100%; for `Cc1cc(N[C@@H](CC(C)C)C(=O)Nc2ccccc2)nc(NCCc2ccc(F)cc2)n1.O=C(O)C(F)(F)F`: 100%. For `OC(c1ccc(Cl)cc1)(c1ccc(Cl)cc1)C(c1ccc(Cl)cc1)n1ccnc1` (configuration not stated), the Inhibition came out at 100%. The molecule `Cc1csc(-c2nc(NCCc3c(C)noc3C)ncc2-c2ccsc2)n1` returned an Inhibition of 90%. For `CCCn1c(Sc2ccc(C#N)c([N+](=O)[O-])c2)nnc1-c1ccc(N(C)C)cc1`, the Inhibition is 97%.

`O=C(O)C(F)(F)F.OCCN1CCN(Cc2ccc(-c3ccc(-c4nc5cc(F)ccc5[nH]4)cc3)cc2)CC1` gave an Inhibition of 100%. `S=C(NCCCCCN1CCC(c2c[nH]c3ccccc23)CC1)Nc1cccc(I)c1` showed an Inhibition of 99%.

As for `O=C(NCc1ccccc1)OC1CNCCC1c1ccc(C(O)Cc2ccccc2)cc1.O=C(O)C(F)(F)F` (configuration not stated), the Inhibition is 87%. `COc1ccc2nccc([C@@H](O)CN3CCC(NCc4ccc5cccc(O)c5n4)CC3)c2n1.CS(=O)(=O)O`: the Inhibition is given as 94%. With `NCCCNc1ccnc2cc(Cl)ccc12`, the Inhibition was 100%. Consider `O=C(c1ccc(F)cc1)N1CCOC(CCN2CCC(c3ccccc3)CC2)(c2ccc(Cl)c(Cl)c2)C1` (configuration not stated), for which the Inhibition was determined as 88%. The same measure for `Cc1nc2ccc3ccc(CNc4ccc(C(=O)CC(CCC(=O)O)C(=O)O)cc4)cc3c2c(=O)[nH]1.[Cl-].[Na+]` (configuration not stated): 95%.

`CCn1cc(CN2CCCC(C(=O)Nc3ccc(-c4nc5ccccc5[nH]4)cc3)C2)cn1` (configuration not stated) registered an Inhibition of 100%. For the molecule `Fc1ccc2[nH]c(-c3cccc(-c4ccc(CN5CCN(CCN6CCOCC6)CC5)cc4)c3)nc2c1.O=C(O)C(F)(F)F`, the Inhibition came to 100%. The molecule `Cc1noc(C)c1C(=O)N1CCc2cc3nccc(N4CCN5CCC[C@H]5C4)c3cc21` came in with an Inhibition of 93%. The same measure for `CS(=O)(=O)c1ccc2c(c1)CCN(CCC1CCC(NC(=O)c3cc4cccc(Br)c4[nH]3)CC1)CC2` (configuration not stated): 92%. The same measure for `CCN(C)CCCn1c(N(C)C)nc2cc(-n3cnc4cc(-c5ccc(Cl)cc5)sc4c3=O)ccc21.O=C(O)C(F)(F)F`: 80%. The same measure for `O=S(=O)(c1cccc2cccnc12)N1CCN(C2CCCCC2)CC1`: 96%; for `COc1ccc2nccc([C@@H](O)CN3CCC(NC(=O)C(=Cc4ccc(Cl)cc4Cl)c4ccc(-c5ccccc5)cc4)CC3)c2c1`: 100%; for `CN1CCC(NCc2ccc(-c3ccc(C(F)(F)F)cc3)cc2)CC1`: 99%. `CC(C)n1c(C2CCN(CC3CCN(C(=O)/C=C/c4ccc(Cl)c(Cl)c4)CC3)CC2)nc2ccccc21`: the Inhibition turned out to be 94%. As for `Cc1ccccc1C1CCN(C2CCC(NC(=O)/C=C/c3ccc(F)c(F)c3)CC2)CC1` (configuration not stated), the Inhibition turned out to be 93%.
